Key:
Test in all cases: PBM binding z-score (relative to random genomic background probes); higher = stronger binding; sequences stand for … in GC…GCGATTGACAGCGTAGAATGAAGG
[1] = system: FXR:RXRa (NR concentration 270 nM, RXRa partner concentration 90 nM)
In short: (§1)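 For binding z-scores, the reference was random background probes on custom Agilent 4×180K protein-binding microarrays. These arrays were incubated 1 h with ligand-free nuclear receptor dimers in PBS pH 7.4, 2% milk, 0.02% Triton X-100, 1 mM DTT, 0.2 mg/mL BSA and 0.4 mg/ml salmon testes DNA. Fluorescence was scanned after antibody detection of each partner (one per run) and regression-normalized.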

[2] = system: LXRa:RXRa (NR concentration 270 nM, RXRa partner concentration 90 nM)
In short: as §1

[3] = system: LXRa homodimer (NR concentration 270 nM)
In short: as §1

[4] = system: LXRb:RXRa (NR concentration 270 nM, RXRa partner concentration 90 nM)
In short: as §1

[5] = system: LXRb homodimer (NR concentration 270 nM)
In short: as §1

[6] = system: PPARa:RXRa (NR concentration 270 nM, RXRa partner concentration 90 nM)
In short: as §1

[7] = system: PPARg:RXRa (NR concentration 180 nM, RXRa partner concentration 90 nM)
In short: as §1

[8] = system: PPARg:RXRa 270nM:90nM, anti-RXR (NR concentration 270 nM, RXRa partner concentration 90 nM)
In short: as §1

[9] = system: PPARg:RXRa 30nM:10nM, anti-RXR (NR concentration 30 nM, RXRa partner concentration 10 nM)
In short: as §1

[10] = system: PPARg:RXRa 90nM:30nM, anti-RXR (NR concentration 90 nM, RXRa partner concentration 30 nM)
In short: as §1

[11] = system: PPARg:RXRa DBDmut IVT, anti-RXR (DBD mutation: RXRa K156A/R161A, NR concentration 270 nM, RXRa partner concentration 90 nM)
In short: as §1

[12] = system: PPARg:RXRa IVT, anti-PPARg (NR concentration 270 nM, RXRa partner concentration 90 nM)
In short: as §1

[13] = system: PPARg DBDmut:RXRa IVT, anti-PPARg (DBD mutation: PPARg1 K132A/R137A, NR concentration 270 nM, RXRa partner concentration 90 nM)
In short: as §1

[14] = system: PPARg DBDmut IVT, anti-PPARg (DBD mutation: PPARg1 K132A/R137A, NR concentration 270 nM)
In short: as §1

[15] = system: PPARg homodimer (NR concentration 180 nM)
In short: as §1

[16] = system: PXR:RXRa (NR concentration 270 nM, RXRa partner concentration 90 nM)
In short: as §1

[17] = system: PXR homodimer (NR concentration 270 nM)
In short: as §1

[18] = system: RARa:RXR (NR concentration 270 nM, RXRa partner concentration 90 nM)
In short: as §1

[19] = system: RARa homodimer (NR concentration 270 nM)
In short: as §1

[20] = system: RARb:RXRa (NR concentration 270 nM, RXRa partner concentration 90 nM)
In short: as §1

Sequence	PBM binding z-score [1]	PBM binding z-score [2]	PBM binding z-score [3]	PBM binding z-score [4]	PBM binding z-score [5]	PBM binding z-score [6]	PBM binding z-score [7]	PBM binding z-score [8]	PBM binding z-score [9]	PBM binding z-score [10]	PBM binding z-score [11]	PBM binding z-score [12]	PBM binding z-score [13]	PBM binding z-score [14]	PBM binding z-score [15]	PBM binding z-score [16]	PBM binding z-score [17]	PBM binding z-score [18]	PBM binding z-score [19]	PBM binding z-score [20]
TCGAGTAGGTTACCAATGGGGCATTCTGCTTTCT	0.0174	1.11	-0.471	0.975	-0.712	1.33	0.0267	1.1	0.935	0.902	3.32	2.53	-0.301	-0.867	-0.334	-0.0891	-0.788	0.363	-0.932	0.902
TCATATAGGTAATATAGGTGAAAGTCGGCATCTA	0.703	1.07	0.157	0.856	0.102	2.92	3.31	3.65	4.1	3.94	5.06	5.68	1.83	1.71	1.03	0.599	-0.0145	1.09	0.799	0.469
AGAAAGAGGGCAATGAGTTGATAGCACGGGTGGC	0.593	0.892	0.104	0.387	0.472	1.55	1.23	0.938	0.0317	0.591	2.75	1.6	0.0853	0.306	0.658	1.84	4.38	0.758	0.0375	2.46
CCTGCTAAGTCAATGGTCAGCTAAAGCAGCTCGC	-0.665	-0.355	-0.545	-0.517	-0.617	-0.254	-0.271	0.314	-0.862	0.0482	0.121	-0.663	-1.16	-0.747	-0.2	-0.405	-0.531	-0.153	-0.807	0.498
TGAATGAGGTTATAAGATCAGGGACCGTTGCAAA	1.45	1.26	0.0374	1.01	-0.286	2.6	1.45	2.32	0.865	1.63	1.22	1.99	0.832	-0.0564	0.812	0.874	0.0306	1.43	-0.64	1.33
ATATGTAGATTATCGGGTCATTCAGTTTGCGCAT	2.14	2.5	1.98	2.47	0.87	2.81	1.63	1.77	0.662	1.31	2.57	2.72	1.49	1.26	1.63	3.39	6.51	2.84	0.767	1.85
CGTCCAAGGTCAGCAAGTCAGTGAAAGCGACGTG	4.99	3.1	-0.297	2.02	-0.381	4.25	2.21	3.14	0.523	1.9	2.61	2.52	-0.905	-1.02	2.24	2.38	0.119	3.13	0.523	4.99
ACAGACAGGTGATGAAGTTAACTCAGGCTATCAT	-0.177	-0.305	-0.307	-0.225	-0.182	-0.03	0.514	-0.0899	-0.051	-0.038	-0.14	0.266	0.864	0.239	0.153	0.166	0.125	0.133	0.502	-0.00565
TGTCAAAGTTCATAGGTAACGTAAGTATCCACAC	6.65	5.95	4.17	4.02	1.38	5.13	7.92	7.41	4.42	6.63	0.217	4.39	1.15	2.16	1.89	5.05	3.32	4.15	0.391	4.9
CCTAGTTGGTCACGAGGTCACACACCGGATATGA	4.38	3.84	2.36	3.94	0.56	5	5.28	4.91	2.28	3.65	3.54	5.42	0.987	1.28	2.99	4.79	1.97	4.87	1.29	4.14
TCTAGCAGGTCAGAGGGTCACTCAAGAGGTACGG	4.13	3.26	0.192	2.87	-0.436	4.54	4.39	5.27	3.71	5.21	2.58	3.84	0.285	-0.567	3.57	3.55	-0.129	5.12	0.365	4.07
TTACCAAGGTGAGTTGAGGTCGTTGATCCAACTC	1.28	2.03	-0.25	1.39	-0.831	2.06	0.352	0.682	0.292	0.637	0.767	1.95	-0.517	-0.489	0.402	4.83	0.689	2.24	-0.309	1.54
TCTATTAGTTGATTAGGGCAACCTAAACAGCGGA	0.561	0.704	0.325	0.595	0.8	0.918	0.209	1.95	3.39	2.86	1.94	1.73	1.37	1.62	1.03	0.712	-0.0681	1.11	1.09	1.14
ACTAGGAGGCCAAGTTTGGGTCACTCAAACAAAG	0.516	0.308	-0.0463	0.967	-0.287	1.36	0.296	0.511	-0.488	-0.0404	1.22	1.95	-0.886	-1.06	1.15	1.22	0.347	1.83	0.176	2.43
ACTATTAGGTGACTTAGGGCAACCGATACGACGC	0.616	0.424	0.428	0.142	0.261	1.27	1.85	1.34	0.448	0.872	4.96	3.9	1.48	0.993	0.861	0.146	0.0513	0.9	1	1.31
AGAATGAGGTTATACGTACATCAGGGAAGAAAGT	2.3	2.05	0.00405	1.58	0.14	3.24	2.46	2.42	0.777	1.66	2.47	2.41	1.28	1.19	0.736	1.28	0.643	1.82	0.483	1.5
TCTCGGAGGACATGAAGGTCAGAGCTTTCCAGAG	0.472	1.08	0.0663	1.15	-0.779	1.77	0.175	1.63	2.55	1.8	2.01	0.772	-0.736	-1.67	0.875	1.77	0.899	1.69	0.0257	2.63
TAGCCTATGTCATGCGGGCCAGTATAGTGTCGGC	-0.542	-0.522	-0.975	-0.937	-0.855	-0.683	0.11	-0.476	-0.612	-0.433	-0.318	0.0427	-0.339	-0.807	-1.01	-0.639	-1.13	-0.718	-1.4	0.113
TCTATTAGTTGATGGGCAACCGACGAGTCCGTTT	0.353	0.502	-0.0154	0.186	0.322	-0.00429	0.0134	1.55	3.41	2.29	2.03	0.211	0.778	1.05	0.547	0.231	0.849	-0.171	0.633	0.125
CCTCGGAGGAAAGAAGGTCAGAGCTGTCCGCTTT	0.768	1.38	-0.152	0.92	-0.651	2.01	-0.343	0.98	-0.857	0.12	0.673	0.86	-2.12	-1.68	1.32	1.16	-0.583	1.95	0.0336	2.27
AGAATGAGGTTATTTAGATCAGGGAATTGCGGTC	2.23	1.9	0.538	1.56	0.456	2.9	1.33	1.89	0.586	1.17	2.96	2.43	1.1	0.243	1.23	1.34	0.696	1.6	0.731	1.38
GCTAGTTGGCCAGTAAAAGGTCACACACCGGTCG	2.93	4.16	3.87	4.02	0.221	4.29	1.91	3.48	1.25	2.46	0.354	1.78	-0.104	-0.574	3.08	4.62	0.59	5.25	0.379	4.07
TCTGCTACGTCAGTTGGTCAGCTAACGAGCTGCC	-1.7	-0.859	-1.04	-1.12	-0.14	-0.303	-0.674	0.0272	1.01	0.437	0.19	-0.135	0.134	0.236	-2.23	-0.876	-1.18	-0.819	-1.96	-0.0758
GCTTGTAGATCCAGGTTAAGAAAGACTAAGCTAA	-0.143	-0.0321	-0.394	-0.191	-0.462	0.491	-0.204	0.0602	-0.441	-0.11	1.08	0.859	0.236	-0.304	0.202	-0.27	-0.237	0.118	0.241	0.0746
TCGAGTAGGTTCCCAATGGGGCATTCAGCTTTCT	-0.431	-0.384	-0.577	-0.1	-1.76	-0.101	-0.771	0.361	0.7	0.426	0.883	0.261	-1.28	-1.09	-0.805	-0.411	-1.24	-0.343	-1.9	-0.327
CAAACTAGGTCAAGGTAAAAGTCGGTTTGTGCCA	3.54	2.52	0.259	1.97	0.356	4.86	8.27	7.09	4.93	6.9	8.78	8.76	1.41	0.73	1.61	1.54	-0.0973	2.24	0.604	4.42
GCCACTGGGGCAAAGCAGGTTACCATAAGGTTGG	0.159	0.154	-0.633	-0.0213	-0.866	1.67	2.09	2.57	0.133	1.47	5.67	5.29	0.444	-0.613	0.322	0.224	-0.707	1.06	-0.774	1.01
GCGACTGGGGCATCTGCAGGTTACCATAACTTAA	-0.256	0.365	-0.281	1.41	-0.198	1.53	0.863	1.01	-0.39	0.715	3.92	2.96	-0.0823	-0.117	0.207	0.314	-0.507	0.637	-1.22	0.859
CCAGACAGGTGAAAGGTAAGTCAGTCTGGTACGC	0.207	0.575	-0.142	0.505	-0.505	2.87	4.52	5.14	3	4.82	2.21	2.43	-0.386	-0.609	0.848	0.517	-0.131	1.06	0.44	1.14
